Source: PubChem BioAssay (National Center for Advancing Translational Sciences (NCATS))
SW480 rereplic: DNA re-replication induction in SW480 cells | SW480 DNA re-replication, Hoechst DNA content imaging, 48 h | hit rate 1.8% among 340,000 | Potency, µM (top dose mostly 46.1 µM), inactives show top-dose re-replication activation, actives largely listed as activators; further: potency means the concentration at half of the fitted maximal effect; % of control where 0% means no effect; nearly all actives have a fitted effect of over 55% in size
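Readout is total intensity of Hoechst-stained nuclei, excited at 405 nm and collected at 500-530 nm. Compound treatment lasted 48 hr at 37 C in 5% CO2 before staining.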
KB-3-1 tox: kills parental KB-3-1 adenocarcinoma cells. Potency, µM (highest dose often 46.1 µM), most hits filed as cytotoxic. AID 1347075. hit rate 1.4% among 400,000. KB-3-1 viability, CellTiter-Glo ATP luminescence, 72 h; further: potency means the concentration at half of the fitted maximal effect; on the % scale 0 is the no-effect control and ±100 the full control effect; nearly all actives have a fitted effect of over 60% in size
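Screening of KB-3-1 cells (DMEM, 10% FBS, phenol-red free) ran from lowest to highest compound concentration; after 72 h at 37 °C viability was read luminescently and curves fitted.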
IL-1B inflam inh: blocks inflammasome-driven IL-1 beta release. THP-1 LPS/ATP IL-1B secretion, AlphaLISA, 16 h; active compounds read low. activity change, % at 57.5 µM. hit rate 4.7% among 360,000. AID 743279; in the data active means activity change below about -50%; inconclusive means mostly about -30% to -49%; further: on the % scale 0 is the no-effect control and ±100 the full control effect
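Secreted IL-1B measured by AlphaLISA bead assay after 16 h compound exposure of THP-1 cells; compounds (final up to 57.5 uM) added 1 h before LPS (250 ng/mL) and ATP (1.25 mM) stimulation; lower signal means less secretion.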
MCF10A rerep: inducers of DNA re-replication in MCF 10A breast cells | MCF 10A DNA re-replication, Hoechst nuclear intensity, 48 h | Potency, µM (doses to about 46.1 µM), without a hit: at the top dose activity, positive = re-replication, actives largely listed as activators | hit rate 2.9% among 350,000; further: potency means the concentration at half of the fitted maximal effect; % of control where 0% means no effect; nearly all actives have a fitted effect of over 50% in size
KB-V1 MDR tox: kills drug-selected multidrug resistant KB-V1 cells; KB-V1 MDR cells viability, CellTiter-Glo, 72 h; Potency, µM (series often up to 46.1 µM), usual class: cytotoxic; hit rate 3.4% among 400,000; AID 1347076; further: potency means the concentration at half of the fitted maximal effect; on the % scale 0 is the no-effect control and ±100 the full control effect; nearly all actives have a fitted effect of over 60% in size
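Cells of the MDR subline KB-V1 are plated, dosed with compound at multiple concentrations, and incubated 72 h at 37 degrees C; CellTiter-Glo is then added and luminescence read after 10 min.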
* hit, by the source's call; i = inactive; u = inconclusive; x = not tested or not shown; [ ] = remark or other dose. Compounds with a hit are over-represented: about 9.9% of the library has one in this group of screens. Unless noted, the call rests on the fitted dose curve; in most records, active means well fitted curve in the direction sought with a large enough effect; inconclusive means small, poorly fitted or top-dose-only effect, or another doubt; inactive means no such curve, though single readings can be large; an effect the other way counts as inactive or inconclusive.

SMILES	SW480 rereplic	KB-3-1 tox	IL-1B inflam inh	MCF10A rerep	KB-V1 MDR tox
CCC(CC)c1nnc(NC(=O)c2cc(-c3ccccc3)nc3ccccc23)s1	-14%	i	1	-64%	u
CCCCCCC(=O)N(O)C1CC(=O)N(c2ccc(Cl)cc2)C1=O (centres undefined)	18µM*	i	-51*	u	i
CC(=O)N1CCc2cc(S(=O)(=O)CCC(=O)N3CCc4ccccc4C3)ccc21	12%	i	34	5%	i
Cc1sc(N/N=C/c2cccnc2)nc1-c1ccccc1	u	u	u	u	12µM*
O=C(CSc1ncccc1-c1nc2ccccc2[nH]1)Nc1ccc2c(c1)OCCO2	-113%	i	-21	11%	9.2µM*
O=C(O)c1ccccc1-c1ccccc1C(=O)NNc1ccccc1	18µM*	i	8	3%	i
O=Nc1c(O)[nH]c2ccc(F)cc12	13%	i	-88*	7%	i
O=C(Nc1ccc(Cl)cc1)C1Cc2c(-c3ccccc3)ccnc2O1 (centres undefined)	x	i	-79*	x	i
Cc1noc(C)c1C(=O)Nc1ccc(F)cc1F	-5%	i	-7	3%	i
Cc1ccc2cc3c(NC(=O)C4CCCO4)nn(CC(C)C)c3nc2c1 (centres undefined)	u	i	-12	u	i
CC(C)C(=O)NC(=S)Nc1c(Cl)ccc2nsnc12	-12%	i	15	18µM*	i
CN(N)c1nc(-c2ccccc2)cc(-c2ccccc2)n1	0%	i	-64*	u	u
O=C(NC1(C(F)(F)F)N=C(c2ccccc2)NC1=O)c1ccc(Cl)cc1Cl (centres undefined)	4%	i	-14	-5%	18µM*
CCOC(=O)C1(CCOc2ccccc2)CCN(Cc2ccc(OC)c(O)c2)CC1	u	i	-52*	19%	i
CCN1C(=O)[C@H]2[C@H]3CN=C(SCc4ccc(C)cc4)N3[C@@](Cc3ccccc3)(C(=O)OC)[C@H]2C1=O	u	i	-13	28%	i
CC(=O)c1cccc(CN2CCC(C(=O)Nc3ccc(-c4cccc(C)c4)cc3)CC2)c1	u	u	-62*	u	i
CCOc1ccc(C2C3=C(CC(C)(C)CC3=O)N(CC(=O)O)C3=C2C(=O)CC(C)(C)C3)cc1OCC	-8%	i	-1	0.82µM*	i
CCCCCCCCCCCCCCCC(=O)OCC(COC(=O)CCCCCCCCCCCCCCC)OC(=O)CCCCCCCCCCCCCCC	2%	x	x	5%	x
CC(NC(=O)c1ccc2ccccc2n1)c1ccc(S(N)(=O)=O)cc1 (centres undefined)	-3%	i	18	-6%	i
CCOC(=O)N/N=C\c1ccc(-c2cc(Cl)ccc2Cl)o1	-17%	i	45	u	i
O=C(Nc1ccc(Cc2nc3ccccc3s2)cc1)c1ccncc1	0%	16µM*	0	u	7.3µM*
CCOC(=O)c1cnc2ccccc2c1Nc1ccc(N2CCOCC2)cc1	x	i	x	x	i
CC(=O)N1CCN(c2ccc(NC(=O)c3ccc4c(c3)OCCO4)cc2Cl)CC1	-4%	i	-88*	u	u
C=CCNc1nnc(Cc2ccc(C(C)C)cc2)c(=O)[nH]1	u	15µM*	6	u	i
COC(=O)C1=CN(CCCN2CCCC2=O)C=C(C(=O)OC)C1c1ccccc1C(F)(F)F	18µM*	i	0	13µM*	i
SMILES	SW480 rereplic	KB-3-1 tox	IL-1B inflam inh	MCF10A rerep	KB-V1 MDR tox
Cc1ccc(NC(=O)COc2ccccc2)c(NC(=O)c2ccccc2C)c1	u	i	-8	4%	5.8µM*
Nc1ccccc1Oc1ccc2ccccc2c1	4%	i	-3	28%	i
Nc1nsc2ccccc12	u	u	-99*	-30%	u
Cc1nc2c(-c3ccc(Cl)cc3)cnn2c(N)c1-c1ccc(F)cc1	17%	i	u	-1%	i
ON=C1c2ccccc2-c2ccccc21	-9%	i	-17	-2%	i
Cn1c(CCN2CCCCC2)nc2cc(NS(=O)(=O)c3ccc(F)cc3)ccc21	1%	u	-14	4%	i
CC(=O)c1ccc(Oc2ncnc(N)c2[N+](=O)[O-])cc1	-1%	u	-24	4.1µM*	u
COC(=O)c1c(C)[nH]c(C(=O)C(C)OC(=O)C2CC2C)c1C (centres undefined)	-4%	i	35	8%	i
